Laboratory results taken from publication PMC5540273 (PLoS ONE, 2017).

Tested on: CSF1R-autoinhibited
Conditions: concentration: 1 μM, replicates: in singlicate; n = 1
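Note: KINOMEscan kinase panel screen.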

SMILES | %Inh
Cc1ccc(C)c(NC(=O)NC2CCN(c3ccnc(Nc4ccc(F)cc4)n3)C2)c1 (stereo not drawn) [GSK1379720] | 25%
Cl.Cl.NCC(NC(=O)c1cc(-c2ccccc2)c(-c2ccnc3[nH]ccc23)s1)c1ccccc1 (stereo not drawn) [GSK1321561] | 0%
CN(C)Cc1ccc(-c2ccc3c(Nc4ccc(Oc5ccccn5)cc4)ccnc3c2)o1 [GW567148] | 11%
COc1cccc(C(=O)Nc2cccc(Oc3ccc4nc(NC(=O)C5CC5)cn4n3)c2)c1 | 94.2%
CNC(=O)c1ccccc1Nc1nc(Nc2ccc(N3CCOCC3)cc2)ncc1Cl.Cl [GSK1576028] | 89%
C[C@@H]1CC[C@@H](C(=O)Nc2ccccc2)CN1c1cc(-c2ccc3c(N)n[nH]c3c2)nc(N)n1 [GSK2286062] | 10%
Cn1cc(-c2ccc3c(c2)CCN3C(=O)Cc2cccc(Cl)c2)c2c(N)ncnc21 [GSK2606590] | 5%
FC(F)(F)c1ccc(/C=C/c2cncnc2Nc2ccc3[nH]c(Cc4ccccc4)nc3c2)cc1 [GW709199] | 0%
COc1cccc(NC(=O)NC2CCN(c3ccnc(Nc4cc(OC)c(OC)c(OC)c4)n3)C2)c1 (stereo not drawn) [GSK1379763] | 6%
Fc1ccc(-c2ncn(C3CCNCC3)c2-c2ccnc(Oc3ccc(-c4ccccc4)cc3)n2)cc1 [SB-245391] | 8%
Oc1cc(Nc2ccnc3cc(I)ccc23)ccc1F [GW552771] | 23%
COC(=O)Nc1nc2ccc(Oc3ccc(NC(=O)Nc4cc(C(F)(F)F)ccc4F)cc3)cc2n1C.Cl [GW692089] | 0%
